# High-throughput results: PubChem BioAssay, Broad Institute
# Most compounds without a hit are left out; they make up all but 2.8% or so of the library.
# SIRT5 block: sirtuin-5 (human) deacylase inhibition. Q9NXA8. Purified SirT5, succinyl-peptide AMC, trypsin-coupled fluorescence. inhibition, % at 15 µM. hit rate 1.1% among 330,000. AID 652115; in the data active = inhibition above about 15%
# PvdQ acylase: P. aeruginosa PvdQ acylase inhibition | AID 488965 | purified PvdQ acylase, fluorescence plate reader | hit rate 0.063% among 340,000 | inhibition, % at 10 µM; in the data active = inhibition above about 30%, passing the limit was not always enough;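 also: 0% = vehicle neutral wells and 100% = reference inhibitor wells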
# FGF22 binding: binders of recombinant human FGF22 by thermal shift | Q9HCT0 | SYPRO orange fluorescence; percent of sucrose octasulfate shift, DMSO zero | hit rate 1.5% among 340,000 | AID 651658 | activity (Tm shift, normalised), % at 9.99 µM;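 active = mean Tm shift, scaled 0 neutral to 100 positive control, at about 1.3% or above, every replicate too, limit read from the data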
# PglD DTNB: inhibitors of Campylobacter jejuni PglD acetyltransferase | inhibition, % at 12.5 µM | hit rate 0.098% among 360,000 | purified PglD enzyme, DTNB colorimetric CoA detection; in the data active = inhibition above about 16%, passing the limit was not always enough
# CDK5 p35 inh: CDK5/p35 (human) kinase inhibition; hit rate 0.01% among 330,000; Q00535+Q15078; inhibition, % at 10 µM; Recombinant CDK5/p35, ADP-Glo luminescence, 60 min;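 active = highest replicate inhibition of at least 50% and at least 75% of replicates reaching 50%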;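 also: plate controls were DMSO neutral control for no effect and GW8510 at 10 µM for full effect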
# Target sequence (Q00535 whole entry, looked up): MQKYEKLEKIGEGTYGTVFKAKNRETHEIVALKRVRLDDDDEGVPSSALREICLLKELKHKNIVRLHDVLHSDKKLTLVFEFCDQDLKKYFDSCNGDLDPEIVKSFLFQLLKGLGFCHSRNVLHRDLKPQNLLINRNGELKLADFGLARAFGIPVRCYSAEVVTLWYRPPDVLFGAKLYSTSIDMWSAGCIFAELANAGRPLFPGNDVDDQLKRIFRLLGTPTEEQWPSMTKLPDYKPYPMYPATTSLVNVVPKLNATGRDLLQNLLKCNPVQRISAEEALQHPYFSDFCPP
# Target sequence (Q15078 whole entry, looked up): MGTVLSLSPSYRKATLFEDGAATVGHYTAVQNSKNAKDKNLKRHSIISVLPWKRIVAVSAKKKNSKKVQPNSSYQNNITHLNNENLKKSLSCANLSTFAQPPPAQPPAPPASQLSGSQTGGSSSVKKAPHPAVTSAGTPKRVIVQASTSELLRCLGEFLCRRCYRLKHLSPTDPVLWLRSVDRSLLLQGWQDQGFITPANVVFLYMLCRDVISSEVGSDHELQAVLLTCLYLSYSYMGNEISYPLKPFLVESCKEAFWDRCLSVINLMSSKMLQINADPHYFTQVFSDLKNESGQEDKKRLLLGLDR
# dFosB act: mouse delta FosB homodimer activation; hit rate 0.99% among 340,000; P13346; purified delta FosB, TAMRA-CDK5 oligo fluorescence polarization; percent of positive-control signal above neutral wells; activation, % at 25 µM;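 active = mean activation above about 17%, with every replicate also reaching it, limit read from the data, passing the limit was not always enough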
# Active calls of the source: *; . = no result given.
SMILES,SIRT5 block,PvdQ acylase,FGF22 binding,PglD DTNB,CDK5 p35 inh,dFosB act
COc1ccccc1C1Nc2ccccc2NC2=C1C(=O)CC(C)(C)C2 (stereo not drawn),5,-16,0,-6,1,1
CCc1ccc(-c2cc(C)no2)cc1S(=O)(=O)Nc1cc(C)ccn1,32*,-3,0,-5,-2,-2
O=C(NNc1ccccc1C(F)(F)F)c1sccc1Br,20*,-5,0,-5,0,-4
COc1ccc(Cc2noc(-c3ccccc3)n2)cc1OC,-2,-12,1,.,-1,-1
Cc1noc(C)c1S(=O)(=O)N(C)C[C@@H]1Oc2ccc(NS(=O)(=O)c3ccccc3)cc2CC(=O)N([C@H](C)CO)C[C@@H]1C,-3,.,0,1,.,.
O=c1ccn(Cc2ccccc2)c2ccccc12,36*,-3,0,-4,1,5
O=C(C[C@@H]1CC[C@H](NS(=O)(=O)c2ccc(F)cc2)[C@H](CO)O1)NCc1ccncn1,-2,.,0,2,.,.
Cc1oc(-c2cccc(Cl)c2)nc1CS(=O)(=O)CC(=O)NCc1ccco1,-3,-3,1.5*,-3,0,-11
Cc1c(C(=O)N2CCCCC2)oc2ccccc12,.,-3,43*,3,-1,-5
O=S(=O)(c1ccccc1)N1CCCCN2[C@@H](CO)[C@H](c3ccc(C#CC4CCCC4)cc3)[C@@H]2C1,7,.,0,4,.,.
Fc1ccc(-c2nc3ccc(Cl)cn3c2Cc2cccc(F)c2)cc1,19*,.,0,0,.,.
Cc1ccc(S(=O)(=O)Nc2ccc3c(c2)C(=O)N([C@H](C)CO)C[C@@H](C)[C@H](CN(C)Cc2ccc(-c4ccccc4)cc2)O3)cc1,18*,.,0,2,.,.
C[C@H](CO)N1C[C@H](C)[C@H](CN(C)C(=O)CCCN(C)C)OCc2cn(nn2)CCCC1=O,17*,.,0,-1,.,.
CCN(C(=O)CSc1nc2cc(Cl)ccc2c(=O)n1CC(C)C)C1CCS(=O)(=O)C1 (stereo not drawn),-6,5,0,-1,0,3
C[C@@H]1CN([C@H](C)CO)S(=O)(=O)c2ccc(Br)cc2O[C@@H]1CN(C)C(=O)c1cnccn1,-5,.,0,1,.,.
C[C@@H]1CN([C@@H](C)CO)C(=O)c2cc(/C=C/c3ccccc3)cnc2O[C@H]1CN(C)C(=O)c1cnccn1,-4,.,0,-1,.,.
C[C@@H]1CN([C@H](C)CO)C(=O)c2cc(NC(=O)C3CCCCC3)ccc2O[C@@H](C)CCCCO[C@H]1CN(C)Cc1ccc(C(=O)O)cc1,0,.,0,1,.,.
C=CCOC(=O)c1ccc(-n2cncn2)nc1,.,8,.,-3,2,1
CCCN1[C@H](C(=O)NC2CCC2)[C@@H](CO)[C@@H]2Cn3c(ccc(-c4ccccc4F)c3=O)[C@@H]21,-1,.,0,0,.,.
COc1ccc(S(=O)(=O)Nc2ccc3c(c2)C(=O)N([C@@H](C)CO)C[C@@H](C)[C@H](CN(C)Cc2ccc4c(c2)OCO4)OCCCC[C@H](C)O3)cc1,2,.,1.3*,-1,.,.
N#CC(c1ccc(=O)[nH]n1)c1ccc(Cl)cc1Cl (stereo not drawn),-1,5,0,.,0,-1
C[C@@H]1CN([C@H](C)CO)C(=O)c2cc(NS(=O)(=O)c3ccccc3)ccc2O[C@@H]1CN(C)Cc1ccc(Oc2ccccc2)cc1,17*,.,0,1,.,.
COc1cc(/C=C(\CC(=O)O)c2nc3ccccc3s2)cc(OC)c1O,3,-2,43*,.,0,-13
CCC(=O)N1C[C@@H]2[C@H](c3ccccc31)[C@H](CO)N2Cc1cc(F)ccc1F,1,.,-1,-1,.,.
Cc1ccccc1CN(C)C[C@H]1OCc2cn(nn2)CCCC(=O)N([C@H](C)CO)C[C@@H]1C,-5,.,0,-1,.,.
SMILES,SIRT5 block,PvdQ acylase,FGF22 binding,PglD DTNB,CDK5 p35 inh,dFosB act
C[C@H]1CN([C@@H](C)CO)C(=O)c2c(c3ccccc3n2C)-c2ccccc2CO[C@H]1CN(C)S(=O)(=O)c1ccc(Cl)cc1,13,.,0,1,.,.
Cc1ccc(NC(=O)Cn2cc(C(=O)C3CC3)c3ccccc32)c(C)c1,0,1,0,6,-3,-6
COc1ccc(-c2csc(NC(=O)c3ccc(S(C)(=O)=O)cc3)n2)cc1,-3,4,0,-3,0,4
COc1ccc(Cn2nnnc2C(c2cc3cc(C)ccc3[nH]c2=O)N2CCN(C)CC2)cc1 (stereo not drawn),-3,13,44*,.,3,-7
C[C@H]1CN([C@@H](C)CO)S(=O)(=O)c2ccc(/C=C/c3ccccc3)cc2O[C@@H]1CN(C)C(=O)NC1CCCC1,32*,.,-1,-1,.,.
CC(C)C[C@H](NC(=O)C1CCN(C(=O)[C@H](Cc2ccccc2)NC(=O)OC(C)(C)C)CC1)C(=O)O,22*,-11,0,-3,0,-7
CCCC(=O)Nc1ccc2c(c1)C(=O)N(C)C[C@@H](OC)[C@@H](C)CN(C(=O)c1cnccn1)[C@@H](C)CO2,-5,.,0,1,.,.
